BAZ2B block: blocks human BAZ2B; AlphaScreen BAZ2B-H3K14Ac peptide displacement; Potency, µM (titrated, usually from 114 µM), inactives show at the top dose activity change, negative = inhibition, actives largely listed as inhibitors; 360,000 compounds, 4.4% hits; AID 504333; also: % is scaled to controls: 0 for no effect and ±100 for the full control effect; nearly all actives have a fitted effect of over 60% in size
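AlphaScreen displacement of biotin-H3(5-23)K14Ac peptide (50 nM final) from BAZ2B (50 nM final) in PBS pH 7.4, 0.01% Tween-20; complex preformed 30 min RT, then compounds (top 110 uM) 30 min RT, beads 20 min dark.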
HP1b chromo inh: HP1-beta chromodomain-methylated histone interaction inhibition | P83916 | AlphaScreen HP1-beta / biotin-H3K9me3 peptide binding | Potency, µM (top dose mostly 114 µM), for the others: top-dose activity change, negative = inhibition, most hits filed as inhibitors | 390,000 compounds, 0.56% hits | AID 540317; also: nearly all actives have a fitted effect of over 70% in size
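AlphaScreen: HP1-beta (50 nM) preformed 30 min with biotin-H3(1-18)K9me3 peptide (50 nM) in PBS pH 7.4, 0.01% Tween-20. Compound added for 30 min at RT, then streptavidin donor/nickel chelate acceptor beads (10 ug/mL) for 30 min.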
JMJD2A Tudor: inhibitors of human JMJD2A Tudor domain; O75164; 390,000 compounds, 4.4% hits; Potency, µM (top dose mostly 114 µM), without a hit: at the top dose activity change, negative = inhibition, actives largely listed as inhibitors; AID 504339; AlphaScreen JMJD2A-Tudor / H3K4me3 peptide binding; also: % is scaled to controls: 0 for no effect and ±100 for the full control effect; nearly all actives have a fitted effect of over 50% in size
G9a block: G9a (human) methyltransferase inhibition; G9a H3K9 monomethylation, AlphaScreen, 2 h; AID 504332; 350,000 compounds, 8.8% hits; Potency, µM (series often up to 102 µM), for inactives: top-dose activity, negative = inhibition, usual class: inhibitors; Q96KQ7; also: % is scaled to controls: 0 for no effect and ±100 for the full control effect; nearly all actives have a fitted effect of over 75% in size
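Quantitative HTS format: methyltransferase activity on a biotin-tagged H3K9 peptide is measured by AlphaScreen, using a rabbit anti-monomethyl-H3K9 antibody with streptavidin donor and anti-IgG acceptor beads. Final levels are 20 nM enzyme, 500 nM peptide, 20 uM SAM; 2 h RT.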
GLS inhibitor: glutaminase GLS (human) inhibition; GLS enzymatic activity, qHTS titration; Potency, µM (titrated, usually from 45.5 µM), inactives show top-dose activity change, negative = inhibition, usual class: inhibitors; 410,000 compounds, 0.21% hits; also: % is scaled to controls: 0 for no effect and ±100 for the full control effect
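hKGA; 45 mM KH2PO4 pH 8.2 + 0.02% Tween-20; cpd via pin tool; 1 mM Gln soln; GluOx/HRP/Amplex Red; RT 30 min; fluor. t0 & final.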
L3MBTL1 inh: blocks human L3MBTL1; AlphaScreen L3MBTL1–H3K9me1 peptide binding; Potency, µM (highest dose often 57.1 µM), for inactives: top-dose activity, negative = inhibition, most hits filed as inhibitors; 230,000 compounds, 0.66% hits; AID 485360; also: % is scaled to controls: 0 for no effect and ±100 for the full control effect; nearly all actives have a fitted effect of over 60% in size
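L3MBTL1 (50 nM) pre-complexed 30 min with biotinylated H3(1-15)K9me1 peptide (75 nM), then compounds added for 30 min at room temperature; AlphaScreen streptavidin donor/nickel chelate acceptor beads (10 ug/mL final) read after 30 min dark incubation.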
* hit, by the source's call; ? = inconclusive; . = no result given; [ ] = dose if it differs, or a comment. Rows were chosen to be rich in hits. Some 10% of all compounds tested hit in one or more screens of this group. Calls follow the shape of the dose curve; as a rule, active = well fitted curve in the direction sought with a large enough effect; inconclusive = small, poorly fitted or top-dose-only effect, or another doubt; inactive = no such curve, though single readings can be large; an effect the other way counts as inactive or inconclusive. Potency is read from the fitted curve at half-maximal effect.

SMILES	BAZ2B block	HP1b chromo inh	JMJD2A Tudor	G9a block	GLS inhibitor	L3MBTL1 inh
Cc1ccc2c(c1)c1c3n2CCN(CCC#N)C3CCC1 (stereo not given)	.	.	.	.	13%	.
CCc1ccc(C(=O)NC2=NC(c3ccccc3F)CC(=O)N2)cc1 (stereo not given)	-20%	45%	-5%	8%[59 µM]	1%	.
CC(C)N(Cc1nc(COc2ccccc2)no1)Cc1nccn1C	-6%	7%	-14%	7%	3%	-4%
Cc1ccc(NC(=O)Nc2nnc(N3CCCC3)s2)c(C)c1	1%	34%	-4%	-34%[59 µM]	-2%	.
CC(C(=O)Nc1cc([N+](=O)[O-])ccc1Cl)N1CCN(c2ccc(O)cc2)CC1 (stereo not given)	-34%	71µM*	25µM*	7.9µM*	31%	?
Cc1cccc(C)c1NC(=O)c1cc(S(=O)(=O)N2CCc3ccccc3C2)ccc1F	-8%	34%	-22%	9%[59 µM]	0%	.
Cc1cccn2c(=O)c3cc(C#N)c(=O)n(-c4nnc(SCc5ccccc5F)s4)c3nc12	0%	58%	13%	31%[59 µM]	-6%	.
COc1cc(NCc2ccccc2O)c2ncccc2c1	?	19%	-29%	27%	-5%	?
Cc1cccc(N2CCN(Cc3nnc(-c4ccccc4C)o3)CC2C)c1 (stereo not given)	?	-8%	79µM*	?	-3%	.
CC(=O)c1ccc(NC(=O)CSc2nc(=O)n(Cc3ccncc3)c3c2CCC3)cc1	-4%	-1%	-9%	11%[59 µM]	-11%	.
O=C(CC(=O)Nc1nc(C23CC4CC(CC(C4)C2)C3)cs1)NCCO	-20%	-15%	-29%	-7%[59 µM]	7%	-12%
COC(=O)C1=C(c2ccccc2)c2ccccc2S(=O)(=O)N1CC(=O)Nc1cccc(C(C)=O)c1	-13%	14%	?	?	1%	.
NCc1c(O)ccc2ccccc12	-29%	.	.	7.9µM*	.	2%
CCOc1ccc(NC(=O)Cn2c(=O)c(CNc3ccc(OC)cc3)cc3ccc(OC)cc32)cc1	-19%	17%	-16%	?	5%	.
COCCNc1ccc(S(=O)(=O)N2CCCC2)cc1[N+](=O)[O-]	-6%	-25%	-18%	-8%	-1%	6%
O=C(Oc1cc(=O)n2ccccc2n1)c1ccccc1	-2%	47%	-6%	18µM*	-9%	11%
Cc1ccc(-c2n[nH]c(=S)n2/N=C/c2c(C)nn(-c3ccccc3)c2C)cc1	-25%	10%	79µM*	10µM*	-1%	7%
CC1=NN(c2ccc(Cl)c(C(=O)O)c2)C(=O)/C1=C\c1ccc(-c2ccc(C(=O)O)cc2)o1	50µM*	-15%	?	8.9µM*	?	.
CCCn1nnnc1NC(=O)c1cc(Cl)ccc1Cl	56µM*	12%	40µM*	8.9µM*	-4%	4%
COc1cc2c(cc1OC)C(C)N(C(=O)Cn1ncc3c1-c1ccccc1OC3)CC2 (stereo not given)	-1%	31%	-23%	79µM*	18%	3%
O=C(NCc1ccccn1)c1ccc(Cl)c(S(=O)(=O)Nc2ccccc2C(=O)NCc2ccccn2)c1	8%	37%	-31%	50µM*	-4%	-6%
C#CCOCCOCCOCCNc1nc(N2CCOCC2)nc(N2CCN(C(=O)[C@H](Cc3cc4ccccc4[nH]3)n3cc([C@@H](N)CC(C)C)nn3)CC2)n1	-34%	-9%	?	?	3%	-1%
CCOC(=O)c1c(S(=O)(=O)N2CCC(C(=O)NCc3ccc(F)cc3)CC2)c(C)n(C)c1C	-15%	17%	-22%	2%[59 µM]	-4%	.
COc1ccc(C2C(C#N)=C(N)Oc3c2oc(CO)cc3=O)c(OC)c1OC (stereo not given)	12%	16%	11µM*	-13%[59 µM]	39%	5%
O=C(O)c1ccc(-n2cccc2/C=N\NC(=O)c2cc3cc(Br)ccc3o2)cc1	7.9µM*	45µM*	22µM*	14µM*	14%	.
Cc1cccc(N2CCN(C(=O)Nc3ccc(F)cc3)CC2C)c1 (stereo not given)	-2%	32%	-17%	1%[59 µM]	34%	.

High-throughput results as filed in PubChem BioAssay.
